Results as given in PubChem BioAssay AID771 (SRMLSC, 2007).
Values joined by “and” are separate entries in the source; they are usually repeats but may differ in a detail not shown here. Identical values can stand only once. Screen size: about 3,300 compounds; about 55 (2%) were called active.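 How the source made its calls: active means growth inhibition above 90%, meaning viable cell count by imaging cut by more than 90% versus vehicle controls; inactive means growth inhibition below 90%.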 The sample as a whole holds a higher share of actives than the screen did. Some structures have more than one record in an assay (separate samples or runs), and their calls can disagree.

Test: HT29 colon tumor cell growth inhibition, primary screen, imaging, high content imaging, 48 h, CellTiter-Glo (AID 771);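 on condensed nuclei: condensed means Hoechst nuclear area under control median minus 1.5 SD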
Conditions: HCS imaging cell count, at 10 µM, stronger effect = higher value; for condensed nuclei: measured here: percent cells with condensed nuclei
[1] = measured here: ATP CellTiter-Glo viability inhibition

Structure (SMILES) | growth inhibition | condensed nuclei | growth inhibition [1]
Clc1ccc(-n2ncc3c(NCc4cccs4)ncnc32)cc1 | -9.4% (inactive) | 3.73% | -1.37%
COc1cc(/C=C/C(=O)CC(=O)/C=C/c2ccc(O)c(OC)c2)ccc1O | 95.8% (active) | 35.4% | 
CCN(CC)C(=O)CSC1=C(C#N)C(c2ccco2)C(C(=O)OCCOC)=C(C)N1 (stereo unspecified) | 25.5% (inactive) | 3.61% | 20.6%
C=CCN(C(=O)CCC(=O)O)C1CC(=O)N(c2ccc(OC)cc2)C1=O (stereo unspecified) | -35.5% (inactive) | 1.95% | -24.9%
COCc1cc(=O)[nH]c(Nc2nc3ccccc3o2)n1 | 89.2% (inactive) | 2.5% | 76.3%
COc1cccc(C(=O)NCC(=O)n2nc(C)cc2C)c1 | -2.19% (inactive) | 2.14% | -15.9%
O=C(O)c1ccc(COCC(F)(F)C(F)F)o1 | -17.7% (inactive) | 3.29% | -10.2%
CC(NCCc1ccc(O)cc1)C(O)c1ccc(O)cc1 (stereo unspecified) | -16.3% (inactive) | 2.5% | 
CCCCOc1cccc(-c2nnc(N)s2)c1 | 2.4% (inactive) | 3.96% | -0.17%
CCOC(=O)C1=C(C)N=C2SC(C)C(=O)N2C1c1ccc(OC(C)=O)c(OC)c1 (stereo unspecified) | 42.7% (inactive) | 1.51% | 12.7%
Cc1ccc2[nH]c3c(N4CCOCC4)ncnc3c2c1 | 42.1% (inactive) | 0.48% | 15.8%
CCCCOc1ccccc1C(=O)NCCCC(=O)O | 45.1% (inactive) | 2.4% | 27.4%
O=C(O)/C=C/c1ccc(O)c(O)c1 | -1.98% (inactive) | 2.21% | 
CSc1nc2sc3c(c2c(=O)[nH]1)CCC(C)C3 (stereo unspecified) | 25.4% (inactive) | 2.48% | 10.4%
CNCCCC1c2ccccc2C=Cc2ccccc21 | 98% (active) | 25% | 
CN(C)CCCN1c2ccccc2CCc2ccc(Cl)cc21 | 89.6% (inactive) | 39.3% | 
CCCCCNC(=O)c1c(N)n(/N=C/c2ccco2)c2nc3ccccc3nc12 | 44.5% (inactive) | 0.77% | 5.72%
CCCc1nnc(SCc2ccc(OCC)cc2)n1N | 34.1% (inactive) | 1.98% | 0.5%
C[C@]12CC[C@@H]3c4ccc(O[C@@H]5O[C@H](C(=O)O)[C@@H](O)[C@H](O)[C@H]5O)cc4CC[C@H]3[C@@H]1C[C@@H](O)[C@@H]2O | -7.06% (inactive) | 1.8% | 
CCOc1c(C)cc2[nH]c(CCC(=O)O)nc2c1C | 26.2% (inactive) | 2.92% | 7.89%
C=C1[C@@H](C)C2[C@H](Cc3ccccc3)NC(=O)[C@]23OC(=O)CC[C@H](O)CCC[C@H](C)C/C=C/[C@H]3[C@@H]1O (stereo partly specified) | 92.4% (active) | 18.2% | 
COc1ccc(C(=O)NCCCCCC(=O)O)cc1OC | 5.72% (inactive) | 1.69% | 3.37%
CC(CN1c2ccccc2Sc2ccccc21)N(C)C (stereo unspecified) | 65.5% (inactive) | 6.11% | 
CCOc1ccc(C2C(C#N)=C(N)SC(N)=C2C#N)cc1OC | 25.3% (inactive) | 0.7% | 1.94%
COC(=O)Nc1nc2ccc(Sc3ccccc3)cc2[nH]1 | 90.4% (active) | 42% | 
CCCCOc1cc(C(=O)NCCN(CC)CC)c2ccccc2n1 | 2.54% (inactive) and 97.2% (active) | 0.87% and 22.7% | 
COc1cc(-c2nn3c(-c4cccnc4)nnc3s2)cc(OC)c1OC | -10.1% (inactive) | 3% | -33.4%

Structure (SMILES) | growth inhibition | condensed nuclei | growth inhibition [1]
COC(=O)Nc1nc2ccc(C(=O)c3ccccc3)cc2[nH]1 | 86.4% (inactive) | 34.6% | 
OC(CCN1CCCCC1)(c1ccccc1)C1CCCCC1 (stereo unspecified) | 6.78% (inactive) | 4.4% | 
COc1cccc(-c2nc(N3CCN(Cc4ccccc4)CC3)c3ccccc3n2)c1O | -8.14% (inactive) | 2.41% | 0.87%
C[C@]12CC[C@@H]3c4ccc(OC(=O)c5ccccc5)cc4CC[C@H]3[C@@H]1CC[C@@H]2O | 90.5% (active) | 22.1% | 
CC(NC(=O)c1ccc(=O)oc1)c1ccccc1 (stereo unspecified) | 53.4% (inactive) | 5.45% | -2.53%
CN(C)CCCN1c2ccccc2CCc2ccccc21 | -27.8% (inactive) | 2.51% | 
CC(=O)c1ccc(O)c(CO)c1 | -13.1% (inactive) | 2.86% | -11.8%
C=CCNc1nc(N2CCCCC2)c(C#N)c2c1CN(Cc1ccccc1)CC2 | 71.7% (inactive) | 2.73% | 37%
COc1ccc([C@@H]2Sc3ccccc3N(CCN(C)C)C(=O)[C@@H]2OC(C)=O)cc1 | -4.52% (inactive) | 2.39% | 
O=C(NCCN1CCCCC1)/C(=N\O)c1ccccc1 | -0.27% (inactive) | 1.08% | -18.5%
CCn1cc(C(=O)NCc2ccccn2)c(=O)c2cc(F)c(N3CCN(C)CC3)cc21 | 15.6% (inactive) | 2.93% | -1.75%
Cn1c(=NCC(O)COc2ccccc2)sc2ccccc21 (stereo unspecified) | 25.5% (inactive) | 3.63% | -13.5%
Fc1ccc2[nH]c3c(N4CCN(C5CCCCC5)CC4)ncnc3c2c1 | 94% (active) | 10.8% | 85.4%
OCCN1CCN(CCCN2c3ccccc3Sc3ccc(Cl)cc32)CC1 | 84.9% (inactive) | 46.7% | 
CC(C)Cc1[nH]c(=O)c(C#N)c2c1COC(C)(C)C2 | -9.54% (inactive) | 1.96% | 6.82%
CCN(CC)C(=O)c1ccc(O)c(OC)c1 | -10.4% (inactive) | 2.13% | 
CC1CN(C2CCN(C(=O)c3ccccc3)CC2)CC(C)O1 (stereo unspecified) | 92.5% (active) | 3.65% | -44.3%
CC(C)(C)C1CCC2(CC1)C(C#N)=C(SCC(=O)Nc1ccccc1)NC(=O)C2C#N (stereo unspecified) | 91.4% (active) | 2.13% | 71.8%
C=CC(O)Cc1c(C)n[nH]c1C (stereo unspecified) | -31.7% (inactive) | 2.84% | 7.27%
CCN(CC)CCOC(=O)C1(c2ccc(OC)c(OC)c2)CCCC1 | -76.7% (inactive) | 1.64% | -5.14%
CN(C)CC(O)COc1ccc(C(C)(C)c2ccc(OCC(O)CN(C)C)cc2)cc1 (stereo unspecified) | 99.1% (active) | 29.1% | 95.7%
CC(COc1ccccc1)NC(C)C(O)c1ccc(O)cc1 (stereo unspecified) | 22.6% (inactive) | 2.89% | 
Nc1ccc(Cl)cc1/C(=N/O)c1ccccc1 | 33.8% (inactive) | 3.59% | -14.5%
Cn1c(=O)c2c3c(sc2n2c(SCC(=O)c4ccc(Cl)cc4)nnc12)COC(C)(C)C3 | -42.1% (inactive) | 0.75% | -20.9%
CCOC(=O)c1[nH]c2cc(OC)c(OC)cc2c1NC(=O)C(C)N1CCN(Cc2ccccc2)CC1 (stereo unspecified) | 3.83% (inactive) | 3.08% | -7.15%
CCSC1=C(C#N)C(c2cccs2)C(C(=O)OC)=C(C)N1 (stereo unspecified) | -14.9% (inactive) | 2.41% | -4.48%
Cc1ccc(NC(=O)CSC2=C(C#N)C(c3ccco3)C3=C(CCCC3=O)N2)cc1 (stereo unspecified) | 18.9% (inactive) | 2.42% | -18.4%

Structure (SMILES) | growth inhibition | condensed nuclei | growth inhibition [1]
COc1ccc(-n2ncc3c(Nc4cccc(C)c4)ncnc32)cc1 | 30.6% (inactive) | 3.63% | -2.53%
C=CCNc1nc(NCc2ccccc2)c(C#N)c2c1CN(C)CC2 | 95.6% (active) | 12.5% | 82.7%
CN(C)CCCN1c2ccccc2Sc2ccc(Cl)cc21 | 92.7% (active) | 22.1% | 
CN1CCN(CCCN2c3ccccc3Sc3ccc(C(F)(F)F)cc32)CC1 | 99.7% (active) | 45.5% | 
COc1cccc2c(=O)c(SC(F)(F)C(F)C(F)(F)F)c(C)[nH]c12 (stereo unspecified) | 91.7% (active) | 11.3% | 63.5%
CCCCCCc1cc2cc(-c3nnc(-c4ccccc4O)o3)c(=O)oc2cc1O | 4.58% (inactive) | 3.18% | 3.73%
N#CC1=C(SCC(=O)c2ccc(Br)cc2)NC2=C(C(=O)CCC2)C1c1ccco1 (stereo unspecified) | 68.9% (inactive) | 7.14% | 54.1%
C(=N\n1cnnc1)/c1cccc(Oc2ccccc2)c1 | -29.2% (inactive) | 2.95% | -4.38%
CCCOc1ccc(/C(O)=C2/C(=O)C(=O)N(CCN3CCOCC3)C2c2ccccc2)cc1 (stereo unspecified) | 6.6% (inactive) | 3.56% | -7.42%
CN(C)CCCN1c2ccccc2Sc2ccccc21 | 40.7% (inactive) | 5.02% | 
CN(C)S(=O)(=O)Nc1ccc(NS(=O)(=O)N(C)C)c(S(=O)(=O)c2ccccc2)c1 | 17.4% (inactive) | 2.1% | -14.5%
COC(=O)c1ccccc1OCc1cccc(C)n1 | 39.5% (inactive) | 0.9% | 2.81%
CC(=N\O)/C(CN(C)C)=N/O | 19.1% (inactive) | 2.85% | 5.48%
CC(C)(C)c1ccc(C(O)CCCN2CCC(C(O)(c3ccccc3)c3ccccc3)CC2)cc1 (stereo unspecified) | 98.2% (active) | 36.3% | 
CCOC(=O)c1sc2c(c1C)c(=O)c(C(=O)OCC)cn2CC | -35.2% (inactive) | 0.84% | -21.7%
CCC1(C)Cc2ccccc2-c2nc(NCCO)n(-c3ccccc3)c(=O)c21 (stereo unspecified) | 60.4% (inactive) | 2.11% | 4.3%
CCCSc1ccc2nc(NC(=O)OC)[nH]c2c1 | 90.4% (active) | 33.3% | 
CCn1cc(C(=O)NCCCN(C)C)c(=O)c2cc(F)c(N3CCN(C)CC3)cc21 | 23.8% (inactive) | 4.97% | -23.1%
O=c1/c(=C/c2ccccn2)sc2n1CN(c1ccccc1)CN=2 | 1.6% (inactive) | 16.2% | 3.13%
COC(=O)c1[nH]c2cc(OC)ccc2c1NC(=O)CCN1CCCC(C)(C)C1 | 5.81% (inactive) | 1.83% | 8.79%
Cc1ccc2nc(NCc3ccccc3)[nH]c2c1 | 87.6% (inactive) | 19.4% | 67.4%
c1ccc2c(c1)[nH]c1c(N3CCN(C4CCCCC4)CC3)ncnc12 | 58.7% (inactive) | 3.08% | 2.53%
CNCCCN1c2ccccc2CCc2ccccc21 | 95.8% (active) | 13.8% | 
Fc1ccc2[nH]c3c(N4CCN(Cc5ccc6c(c5)OCO6)CC4)ncnc3c2c1 | 97.9% (active) | 29% | 92.8%
Cc1c(=O)n(OCc2c(F)cccc2F)c2ccccc2[n+]1[O-] | 7.92% (inactive) | 2.94% | 2.47%
CN(C)CC(O)COc1ccc(-c2ccc(C#N)cc2)cc1 (stereo unspecified) | 71.1% (inactive) | 5.66% | 51.9%
